HP1b chromo inh: HTS for Inhibitors of HP1-beta Chromodomain Interactions with Methylated Histone Tails | Chromobox protein homolog 1 (Homo sapiens), P83916 | AlphaScreen HP1-beta / biotin-H3K9me3 peptide binding | Potency, µM (top dose mostly 114 µM), inactives show top-dose activity change, negative = inhibition, hits mostly inhibitors | hit rate 0.56% among 390,000; note: nearly all actives have a fitted effect of over 70% in size
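AlphaScreen: HP1-beta (50 nM) preformed 30 min with biotin-H3(1-18)K9me3 peptide (50 nM) in PBS pH 7.4, 0.01% Tween-20. Compound added for 30 min at RT, then streptavidin donor/nickel chelate acceptor beads (10 ug/mL) for 30 min.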
G9a inh: qHTS Assay for Inhibitors of Histone Lysine Methyltransferase G9a; G9a H3K9 monomethylation, AlphaScreen, 2 h; Potency, µM (top dose mostly 102 µM), without a hit: at the highest dose activity, negative = inhibition, usual class: inhibitors; hit rate 8.8% among 350,000; note: % is set by controls: 0 for no effect and ±100 for the full control effect; nearly all actives have a fitted effect of over 75% in size
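Step 1: enzyme (final 20 nM) with compound, 15 min RT. Step 2: substrate peptide 500 nM and SAM 20 uM, 2 h RT. Step 3: anti-H3K9me1 antibody and AlphaScreen beads, 10 min, then plate read.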
PLK1 PBD block: qHTS for Inhibitors of PLK1-PDB (polo-like kinase 1 - polo-box domain): Primary Screen. Serine/threonine-protein kinase PLK1 (Homo sapiens), P53350. Plk1 PBD binding of FITC phosphopeptide, fluorescence polarization. Potency, µM, inactives show max response, negative = inhibition, most hits filed as inhibitors. hit rate 2.8% among 360,000. AID 720504, 2013; note: series mostly up to about 57 µM; % is set by controls: 0 for no effect and ±100 for the full control effect; nearly all actives have a fitted effect of over 65% in size
Target sequence (P53350 whole entry, looked up, the tested form may be a part): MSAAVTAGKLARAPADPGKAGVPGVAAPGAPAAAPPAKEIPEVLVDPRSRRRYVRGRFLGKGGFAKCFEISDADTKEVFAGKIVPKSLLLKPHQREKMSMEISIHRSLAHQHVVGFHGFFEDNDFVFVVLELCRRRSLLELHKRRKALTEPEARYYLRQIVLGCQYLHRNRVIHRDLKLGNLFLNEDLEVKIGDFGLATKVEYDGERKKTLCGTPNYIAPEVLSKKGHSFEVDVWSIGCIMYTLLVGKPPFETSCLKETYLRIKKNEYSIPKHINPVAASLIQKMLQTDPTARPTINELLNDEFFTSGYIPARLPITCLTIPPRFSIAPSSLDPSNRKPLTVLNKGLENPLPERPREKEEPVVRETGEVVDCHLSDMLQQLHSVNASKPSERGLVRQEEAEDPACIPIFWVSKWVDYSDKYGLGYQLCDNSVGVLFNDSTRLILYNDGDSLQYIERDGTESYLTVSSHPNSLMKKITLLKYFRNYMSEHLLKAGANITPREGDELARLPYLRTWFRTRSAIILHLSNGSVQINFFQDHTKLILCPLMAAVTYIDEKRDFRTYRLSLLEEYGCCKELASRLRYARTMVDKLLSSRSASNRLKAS
JMJD2A Tudor inh: qHTS Assay for Inhibitors of JMJD2A-Tudor Domain. Potency, µM (highest dose often 114 µM), for inactives: top-dose activity change, negative = inhibition, most hits filed as inhibitors. AlphaScreen JMJD2A-Tudor / H3K4me3 peptide binding. hit rate 4.4% among 390,000; note: % is set by controls: 0 for no effect and ±100 for the full control effect; nearly all actives have a fitted effect of over 50% in size
BAZ2B inh: qHTS Assay for Inhibitors of BAZ2B; Potency, µM (top dose mostly 114 µM), for the others: at the top dose activity change, negative = inhibition, actives largely listed as inhibitors; Bromodomain adjacent to zinc finger domain protein 2B (Homo sapiens), Q9UIF8; hit rate 4.4% among 360,000; AID 504333, 2011; AlphaScreen BAZ2B-H3K14Ac peptide displacement; note: % is set by controls: 0 for no effect and ±100 for the full control effect; nearly all actives have a fitted effect of over 60% in size
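AlphaScreen displacement: compounds (up to 110uM) incubated 30 min at room temperature with a preformed 50 nM BAZ2B/50 nM biotinylated H3K14Ac peptide complex in PBS pH 7.4 with Tween-20. Donor and acceptor beads at 10 ug/mL final added, 20 min light-protected before reading.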
Sfp inh: qHTS Assay for Inhibitors of Bacillus subtilis Sfp phosphopantetheinyl transferase (PPTase) | 4'-phosphopantetheinyl transferase ffp (Bacillus subtilis), Q9F4F7 | Biochemical Sfp PPTase activity, qHTS | Potency, µM, inactives show largest response in the series, negative = inhibition, hits mostly inhibitors | hit rate 3.5% among 310,000;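 note: the enzyme is Sfp with the accession as filed and its product quenches rhodamine fluorescence; 0% = enzyme reaction without inhibitor and -100% = no enzyme wells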
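After 15 min at room temperature with compound, 15 nM Sfp received 5 uM rhodamine-CoA plus 12.5 uM BHQ-2-ybbR (50 mM Hepes pH 7.6, 10 mM MgCl2). Rate came from the fluorescence difference over 30 min, ex 525/em 598 nm.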
Numbers without * were called inactive; ? = inconclusive; . = not tested or not shown; ! = repeats disagree; [ ] = another dose, or the depositor's remark. Most compounds without a hit are left out; they make up all but 12% or so of the library. Calls come from the whole dose curve; as a rule, active = well fitted curve in the direction sought with a large enough effect; inconclusive = small, poorly fitted or top-dose-only effect, or another doubt; inactive = no such curve, though single readings can be large; an effect the other way counts as inactive or inconclusive. Potency is the fitted concentration of half-maximal effect.

SMILES | HP1b chromo inh | G9a inh | PLK1 PBD block | JMJD2A Tudor inh | BAZ2B inh | Sfp inh
CCOC(=O)CCCCCC(=O)Nc1ccc2c(c1)C(=O)N([C@H](C)CO)C[C@@H](C)[C@H](CN(C)S(=O)(=O)c1cn(C)cn1)O2 | 46% | . | -3% | -11% | . | .
Cc1ccc(-c2ccc(CCC(=O)O)o2)cc1 | -15% | ? | ? | ? | -34% | 45µM*
CCCN1CCC(NC(=O)Nc2ccc(Br)cc2)CC1 | 27% | 35µM* | -4% | -18% | 30% | 14%
CCOc1ccc(CNC(=O)c2ccc3c(c2)c(C)c(C)n3C)cc1 | -11% | -48%[59 µM] | . | ? | 40µM* | .
CC(c1ccco1)N(C(=O)c1ccccc1NS(=O)(=O)c1cccc([N+](=O)[O-])c1)c1ccccn1 (centres undefined) | 15% | 79µM* | -9% | -24% | -38% | ?
O=C(N/C(=C/c1ccccc1)C(=O)N1CCCCC1)c1ccccc1 | 13% | 30% | -6% | -4% | -22% | -3%
Cc1ccc(-c2nc3ncccc3o2)cc1NC(=O)c1ccc(-c2ccc(Cl)cc2)o1 | 34% | 1%[59 µM] | . | -10% | 5% | .
Cc1onc(C(=O)Nc2c(C)n(C)n(-c3ccccc3)c2=O)c1[N+](=O)[O-] | -9% | . | -10% | -18% | ? | 79µM*
Cc1nn(-c2ccc(C(=O)O)cc2)c(C)c1Cl | 47% | -33% | -8% | -3% | -22% | 15%
Cc1cc2cc(C(c3nnnn3Cc3ccco3)N3CCCCC3)c(=O)[nH]c2cc1C (centres undefined) | 24% | 50µM* | -21% | -12% | -6% | 40µM*
COC(=O)C1=CN(c2ccc3c(c2)OCO3)C(N)=C(C#N)C1c1ccccc1 (centres undefined) | . | . | -12% | . | . | .
CCOC(=O)C1CCN(c2c(C(=O)c3ccccc3)cnc3ccc(CC)cc23)CC1 | 18% | ? | 2% | -19% | ? | -2%
Cc1nc(C)c(C(=O)NCc2ccccc2Cl)o1 | -20% | ? | 21µM* | ? | -2% | 89µM*
Cc1ccc(C(=O)O)cc1NC(=S)NC(=O)Cc1ccccc1 | 33% | -7% | -9% | 4% | 3% | 5%
O=C(CSc1nnc(CCc2ccccc2)n1-c1ccc(Cl)cc1)c1ccccc1 | 2% | 11µM* | -1% | -33% | -32% | -19%
CCSc1cc(C2C(C(=O)OC)=C(C)NC3=C2C(=O)CCC3)c(C)o1 (centres undefined) | ? | 7.1µM* | -23% | ? | ? | -19%
O=C(OCC#CCSc1nnc(-c2cccc3ccccc23)o1)c1ccc(F)nc1 | . | . | . | 20% | . | .
CC(C)=NO[C@@H](C)c1cn([C@H](CO)Cc2ccccc2)nn1 | . | . | . | . | . | 6%
Cc1ccc(Cl)cc1NC(=O)C[n+]1ccc(Cc2ccc([N+](=O)[O-])cc2)cc1 | 21% | 25µM* | 2% | ? | -4% | 45µM*
O=C(COC(=O)c1ccc(S(=O)(=O)N2CCCC2)cc1)Nc1cccc(F)c1 | 31% | 5µM* | -11% | -23% | 14% | .
CN(C)c1ccc(/C=N/Nc2cccc(C(=O)O)c2)cc1 | 31% | 7.9µM* | 3% | ? | ? | -30%
CN(C)CCN(Cc1ccccc1)S(=O)(=O)c1ccc(-c2cc(C(F)(F)F)on2)s1 | 17% | -5%[59 µM] | . | ? | -34% | .
CNc1oc(-c2ccccc2F)nc1S(=O)(=O)c1ccc(C)cc1 | 22% | . | -20% | -7% | 3% | -16%
Nc1cc(=O)[nH]c(=O)n1CCCc1ccccc1 | 46% | . | 9% | -3% | . | .
CCOC(=O)C1=NN(C(C)=O)C2(CC(=O)N(c3cccc(C)c3)C2=O)C1 (centres undefined) | -5% | 24% | 27µM* | -15% | 4% | 11%
SMILES | HP1b chromo inh | G9a inh | PLK1 PBD block | JMJD2A Tudor inh | BAZ2B inh | Sfp inh
Cc1ccccc1OCC(O)Cn1c2ccccc2c2ccccc21 (centres undefined) | 56% | 62% | 1% | 9% | 6% | 2%
CCC1=C2CC[C@H]3C(=O)NC(=O)[C@H]3[C@H]2[C@@]2(Cc3ccccc3)C(=NCC3CC3)OC(=O)N2C1=O | . | . | . | . | . | 4%
C=CCc1cccc(/C=N/c2ncn[nH]2)c1O | 11% | -4%[12.7 µM] | -26% | -18%[57.1 µM] | -34% | 21%
Cc1c2ccccc2c(C)c2c1ccc1ccccc12 | 168% | 300%[59 µM] | 5% | 94% | 257% | .
Cc1ccc(S(=O)(=O)CCC(=O)Nc2nc(-c3ccncc3)cs2)cc1 | 43% | 40µM* | -13% | 14% | -38% | -3%
Cc1ccc2c(=O)cc(C(=O)Nc3cccc(Cl)c3C)oc2c1C | 52% | 4%[59 µM] | . | -10% | -1% | .
Cc1ccc2oc(=O)c3cnn(CC(=O)N4CCN(c5cc(Cl)ccc5C)CC4)c3c2c1 | 42% | -2%[59 µM] | . | -3% | -6% | .
CC[n+]1c(C)sc2sc3ccccc3c21 | . | 1µM* | . | . | 25µM* | 2.8µM*
COCCNC(=O)COC(=O)c1nsc(Cl)c1Cl | -1% | 17%[0.501 µM] | 27µM* | ? | -3%[57.1 µM] | -1%
Nc1c(-c2ccccc2)sc2ccc3ccccc3[n+]12 | 27% | 1µM* | ? | 5% | -37% | 35µM*
O=C(NCCc1nnc2ccc(N3CCCC3)nn12)c1ccccc1 | 35% | . | -1% | -12% | . | .
Cc1c(NC(=O)c2ncn[nH]2)cccc1-c1nc2ccccc2s1 | -29% | ? | -5% | ? | 25µM* | -13%
COc1cccc(Nc2nc(C#N)nc(NC3CCCC3)n2)c1 | . | . | . | -3% | . | .
CN(Cc1ccccc1)C(=O)COC(=O)/C=C/c1ccco1 | ? | 35µM* | -18% | ? | . | 35µM*
S=C(NCc1ccco1)Nc1cccc(Cl)c1 | 20% | -44%[59 µM] | -18% | -18% | ? | -13%
O=C(CSc1ccccc1)N1CCCC(Nc2ccccc2)C1 (centres undefined) | -3% | -5% | 8.4µM* | 16µM* | -31% | 6%
COCCCN(CC(=O)Nc1ccc(F)cc1)S(=O)(=O)c1cccs1 | 32% | . | -14% | -3% | . | .
COc1ccc(OC)c(S(=O)(=O)NCCc2sc(-c3ccc(C)cc3)nc2C)c1 | 33%[57 µM] | -1%[59 µM] | . | -36% | -19% | .
CC1CCN(S(=O)(=O)c2cn(CC(=O)Nc3ccc(F)cc3)c(=O)c3ccccc23)CC1 | 12% | -22%[59 µM] | . | -17% | -8% | .

Bioassay records as filed in PubChem.
